DAX1 inh-1 = NR0B1 (DAX1) inhibition; P51843; HEK293 Gal4-DAX1 luciferase reporter, luminescence; inhibition, % at 6.75 µM; 0.99% of 340,000 active; AID 504766;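 active = inhibition above the mean over all tested compounds plus 3 SD, cut at about 4.2% in these data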;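 note: inhibition shows as a rise in luminescence from relieved DAX1 repression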
Target sequence (P51843 207-470 limits assumed): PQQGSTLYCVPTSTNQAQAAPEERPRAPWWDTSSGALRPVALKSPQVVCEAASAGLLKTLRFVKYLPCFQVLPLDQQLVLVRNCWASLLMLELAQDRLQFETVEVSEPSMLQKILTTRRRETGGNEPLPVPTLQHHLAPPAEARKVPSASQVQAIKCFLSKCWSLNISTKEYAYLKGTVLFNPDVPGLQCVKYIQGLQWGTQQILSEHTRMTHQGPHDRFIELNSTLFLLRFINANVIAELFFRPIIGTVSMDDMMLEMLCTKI
FXN GAA850 act = activators of GAA850 frataxin (FXN) promoter. HEK293 lucGAA850 FXN promoter luciferase reporter, 24 h; percent of 10 µM SAHA response. 0.56% of 360,000 active. activation, % at 6 µM;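 active = activation above the average of all compounds screened plus 3 SD, cutoff fixed separately per campaign, cut at about 7.5% in these data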
DAX1 inh-2 = DAX1 (NR0B1) inhibition, primary screen; HEK293T StAR-luciferase reporter, SF-1/DAX-1 repression relief; inhibition, % at 6.8 µM; 1.1% of 370,000 active;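 active = inhibition above the mean over all tested compounds plus 3 SD, cut at about 3.6% in these data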;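 note: higher inhibition means more luminescence from relief of DAX-1 repression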
ssDAF12 agonist = activates DAF-12 receptor from parasite S. stercoralis. HEK293 ssDAF-12/GRIP1 lit1-tk-luc reporter, luminescence; % of 3 µM dafachronic acid response. activation, % at 6.8 µM. 1% of 370,000 active;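 active = activation above the mean over all tested compounds plus 3 SD, cut at about 0.9% in these data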
hcDAF12 agonist = H. contortus DAF-12 activation, primary screen; HEK293 hcDAF-12 lit1-tk-luc reporter, luminescence; 0% DMSO, 100% Δ7-dafachronic acid; activation, % at 6.8 µM; 1.4% of 370,000 active; AID 652067;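 active = activation above the mean of all tested compounds plus 3 SD, cut at about 5.5% in these data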
hgDAF-12 ag = hgDAF-12 agonism, primary luciferase screen | activation, % at 6.8 µM | 1.8% of 370,000 active | HEK293 GAL4-hgDAF12 UAS-luciferase reporter, agonist luminescence; normalized to butyrate control;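 active = activation above a cutoff set at the mean of all screened compounds plus 3 SD, cut at about 10% in these data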
LXRb hcDAF ctr = activates human LXR-beta, counter-screen for hcDAF-12 agonists | activation, % at 6.8 µM | 3,400 tested, under 10 active | shares compounds with hcDAF12 agonist | HEK293 Gal4-LXR tk-luc reporter, luminescence, 24 h; normalized: DMSO 0%, positive control 100%;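 active = mean percent activation of the reporter above a cutoff set as the average over tested compounds plus their standard deviation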
Target sequence (P55055 whole entry, looked up, the tested form may be a part): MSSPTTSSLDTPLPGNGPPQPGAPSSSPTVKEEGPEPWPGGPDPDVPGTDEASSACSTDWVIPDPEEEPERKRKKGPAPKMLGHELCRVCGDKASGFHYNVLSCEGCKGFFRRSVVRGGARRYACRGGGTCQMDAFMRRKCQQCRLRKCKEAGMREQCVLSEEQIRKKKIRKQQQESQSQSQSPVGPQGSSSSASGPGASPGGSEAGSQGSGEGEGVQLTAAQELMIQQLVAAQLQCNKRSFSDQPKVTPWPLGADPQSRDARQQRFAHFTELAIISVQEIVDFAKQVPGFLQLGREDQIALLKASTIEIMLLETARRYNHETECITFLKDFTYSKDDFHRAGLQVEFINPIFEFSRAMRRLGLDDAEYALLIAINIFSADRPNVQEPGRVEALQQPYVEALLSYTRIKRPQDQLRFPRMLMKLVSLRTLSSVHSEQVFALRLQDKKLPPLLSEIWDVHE
hcDAF12 ag = hcDAF-12 agonism, confirmation assay. shares compounds with hcDAF12 agonist. HEK293 hcDAF-12 lit1-tk-luc reporter, luminescence; % of Δ7-dafachronic acid response. activation, % at 6.8 µM. 61% of 3,400 active. AID 743032;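 active = mean activation across triplicate tests above the threshold derived from the earlier primary screen, cut at about 5.5% in these data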
Large screens that a line does not name were inactive (follow-up assays come after a bar, where shown). This is a sample that favours compounds with a hit; in the whole collection about 4.5% have one here.

COCCCNC(=O)C[C@H]1C[C@@]2(C(=O)OC)C(=C[C@H](COCc3ccccc3)O[C@@H]2C)N(Cc2ccc3c(c2)OCO3)C1=O	none (no result: DAX1 inh-1, FXN GAA850 act)
Brc1ccc(C2Nc3cccc4cccc(c34)N2)s1	hcDAF12 agonist 6.6 | LXRb hcDAF ctr inactive | hcDAF12 ag inactive
O=C(Nc1nc2c(F)cc(F)cc2s1)c1ccccn1	hcDAF12 agonist 7.0, hgDAF-12 ag 12.6 | LXRb hcDAF ctr inactive | hcDAF12 ag inactive
CC(C)[C@H]1Cn2nnc(-c3ccccc3)c2Cn2c3ccccc3c(=O)n21	none (no result: DAX1 inh-1, FXN GAA850 act)
CN(C)c1cccc(C(=O)NC2CCCCCC2)c1	none
CCOP(=O)(OCC)c1ccc2c(c1)C(=O)c1ccccc1-2	none (no result: DAX1 inh-1, FXN GAA850 act, DAX1 inh-2)
O=C(NCc1ccccc1)N1CCN(Cc2nc3ccccc3c(=O)[nH]2)CC1	none (no result: DAX1 inh-1, FXN GAA850 act)
COc1ccc(C(=O)CC(=O)C(=O)Nc2cc(C)ccc2C)cc1	none
CCOC(=O)c1ccc2c(c1)nc(-c1ccccn1)n2CC	ssDAF12 agonist 0.9, hcDAF12 agonist 7.6 | LXRb hcDAF ctr inactive | hcDAF12 ag 8.7
CCOC(=O)CC1C(=O)NCCN1C(=O)c1ccc(Cl)cc1 (configuration not stated)	none
Cc1nn(-c2ccc(C(F)(F)F)cn2)c(C)c1Oc1ccccc1O	none
COC(=O)c1[nH]c2ccccc2c1NC(=O)Oc1ccccc1	hcDAF12 agonist 8.4 | LXRb hcDAF ctr inactive | hcDAF12 ag 7.4
CCS(=O)(=O)Nc1c(C(=O)O)[nH]c2ccccc12	hcDAF12 agonist 7.6 | LXRb hcDAF ctr inactive | hcDAF12 ag inactive
O=C(CCn1nnc(-c2cccs2)n1)NCc1ccco1	none (no result: DAX1 inh-1, FXN GAA850 act)
Cc1ccc(NC(=O)c2noc3c2CCCCC3)cc1	ssDAF12 agonist 1.2, hcDAF12 agonist 10.3, hgDAF-12 ag 11.5 | LXRb hcDAF ctr inactive | hcDAF12 ag 8.2
COC(=O)c1ccccc1NC(=O)CN(c1c(C)cccc1C)S(C)(=O)=O	ssDAF12 agonist 1.0, hcDAF12 agonist 18.3, hgDAF-12 ag 11.4 | LXRb hcDAF ctr inactive | hcDAF12 ag inactive
O=C(O)c1cc(N/N=C/c2cccnc2)ccc1Cl	none
COc1ccc2[nH]c3c(c2c1)CCN[C@]31C(=O)N(Cc2cn(Cc3ccccc3)nn2)c2ccccc21	none (no result: DAX1 inh-1, FXN GAA850 act)
Cc1nc2nc(-c3ccco3)nn2c(C)c1Cl	hcDAF12 agonist 6.8 | LXRb hcDAF ctr inactive | hcDAF12 ag inactive
N/C(=N\OC(=O)COc1ccc2ccccc2c1Br)c1ccccn1	none
Cc1ccc(O)c(N=CC2=C(O)c3ccccc3C2=O)c1	hcDAF12 agonist 6.8 | LXRb hcDAF ctr inactive | hcDAF12 ag inactive
COCCn1c(C)cc(C(=O)CSc2nc3ccccc3o2)c1C	hcDAF12 agonist 8.4 | LXRb hcDAF ctr inactive | hcDAF12 ag inactive
CN(c1ccccc1)S(=O)(=O)c1ccc(C(=O)NCC(c2ccco2)N2CCCCC2)cc1 (configuration not stated)	none
CON(C)C(=O)[C@H]1C[C@@H]2[C@H](C[C@@H](c3ccccc3)[C@H]1C)N(c1ccc(F)cc1)C(=O)N2CCCOc1ccccc1	none (no result: DAX1 inh-1, FXN GAA850 act)
Cn1c(SCC(=O)c2ccccc2)ncc(C(=O)Nc2ccccc2)c1=O	none
COCCNC(=O)CN1CCOc2ccccc21	none
CCS(=O)(=O)Nc1cccc(-c2nc3cccnc3s2)c1	none
O=C(NC(=S)Nc1nc2ccccc2s1)c1cccs1	DAX1 inh-1 5.1, hcDAF12 agonist 13.1 | LXRb hcDAF ctr inactive | hcDAF12 ag 16.6
CCOC(=O)c1ccc(N/C=C/C(=O)c2ccc(OC)cc2)cc1	none
COc1ccc(C(=O)CSc2nnc(-c3cccs3)o2)cc1OC	none (no result: DAX1 inh-1, FXN GAA850 act)
O=C(Nc1ccccc1)C(=O)Nc1cccnc1	hcDAF12 agonist 9.3 | LXRb hcDAF ctr inactive | hcDAF12 ag inactive
Cc1ccc(C(=O)Nc2cccc3cccnc23)cc1Br	hcDAF12 agonist 6.9 (no result: DAX1 inh-1) | LXRb hcDAF ctr inactive | hcDAF12 ag 7.8
COC(=O)[C@H](C)N(CCc1cn(Cc2ccccc2)nn1)S(=O)(=O)c1ccccc1Br	none (no result: DAX1 inh-1, FXN GAA850 act)
CCCCC12CN3CCN(CC(C3)/C1=N\NC(=O)c1ccccc1N)C2	hcDAF12 agonist 9.4, hgDAF-12 ag 10.7 | LXRb hcDAF ctr inactive | hcDAF12 ag inactive
COc1cc2c(cc1NC(=O)Nc1ccc(C)cc1)oc1ccccc12	hcDAF12 agonist 8.5 | LXRb hcDAF ctr inactive | hcDAF12 ag inactive
Cc1ccc2nc(-c3ccc(NC(=S)NC(=O)C(C)C)cc3)sc2c1	none
CCCC(=O)N1CCC[C@]2(CC[C@@H](CCC(C)=O)O2)C1	none (no result: DAX1 inh-1, FXN GAA850 act)
CSc1nc(=S)n(Cc2ccccc2)c(C)c1C(C)=O	hcDAF12 agonist 9.1 | LXRb hcDAF ctr inactive | hcDAF12 ag inactive
Cc1ccc2c(c1)N(CC(=O)NCCCN1CCCCC1)C(=O)CO2	none
Cc1cc(C)n(-c2nc(C)nc3c2cnn3-c2ccccc2)n1	hcDAF12 agonist 10.3 | LXRb hcDAF ctr inactive | hcDAF12 ag 7.8
O=[N+]([O-])c1ccc(Cc2ccccn2)cc1	none
O=C(COC(=O)CN1C(=O)C2CCCCC2C1=O)Nc1ccc(S(=O)(=O)N2CCOCC2)cc1 (configuration not stated)	ssDAF12 agonist 1.5, hcDAF12 agonist 8.9 | LXRb hcDAF ctr inactive | hcDAF12 ag inactive
CCN(CC)CCCNC(=O)CSc1nc2cccnc2n1C	none (no result: DAX1 inh-1, FXN GAA850 act)
COc1ccc(NC(=O)Nc2cc3oc4ccccc4c3cc2OC)cc1	none
Cc1ccccc1CN1CCCCC(NC(=O)C2CCCC2)C1=O (configuration not stated)	none (no result: DAX1 inh-1, FXN GAA850 act)
CCc1ccc2oc(-c3cc(N)ccc3Cl)nc2c1	ssDAF12 agonist 1.3, hcDAF12 agonist 14.1 | LXRb hcDAF ctr inactive | hcDAF12 ag 9.8
CN1CCN(c2ccc(-c3cccc(NC(=O)COc4ccc(Cl)cc4Cl)c3)nn2)CC1	none
COc1ccccc1C(=O)NNC(=O)c1cccc(O)c1	ssDAF12 agonist 2.6, hcDAF12 agonist 10.3 | LXRb hcDAF ctr inactive | hcDAF12 ag 15.0
O=c1c2ccccc2cnn1-c1ccc(Br)cc1	DAX1 inh-2 3.9, ssDAF12 agonist 2.1, hcDAF12 agonist 11.2, hgDAF-12 ag 15.6 | LXRb hcDAF ctr inactive | hcDAF12 ag 12.1
CCCOc1ccc(CN(CCO)CCO)cc1[N+](=O)[O-]	hcDAF12 agonist 7.3 | LXRb hcDAF ctr inactive | hcDAF12 ag inactive

Source: PubChem
